High-throughput results as filed in PubChem BioAssay.
Rab9 prom act = activates the Rab9 promoter | AID 485297 | Huh7 Rab9 promoter-luciferase reporter, luminescence, 24 h | 320,000 tested, 2.8% active | Potency, µM (series often up to 9.22 µM), without a hit: at the highest dose activation, negative = inhibition, hits mostly activators; further: % of control where 0% means no effect; nearly all actives have a fitted effect of over 60% in size
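Luminescence read-out: Huh7 cells stably expressing Rab9-luciferase, treated 24 h with compound at 37 °C, then lysed with luciferase reagent for 10 min at ambient before reading.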
NPC1 prom act = activators of NPC1 promoter | Huh7 NPC1 promoter luciferase reporter, 24 h | Potency, µM (doses to about 9.22 µM), inactives show at the top dose activation, most hits filed as activators | 320,000 tested, 2.4% active | AID 485313; further: % of control where 0% means no effect; nearly all actives have a fitted effect of over 60% in size
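Compounds in DMSO were transferred onto Huh7 NPC1-luciferase reporter cells pre-incubated 2 h; after 24 h at 37 °C, Amplite reagent was dispensed and luminescence recorded 10 min later.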
SMN2 splice enh = SMN2 splice variant enhancement; HEK293 SMN2-luciferase splicing reporter, luminescence, 30-36 h; Potency, µM (series often up to 46.1 µM), without a hit: at the highest dose activity change, positive = activation, actives largely listed as activators; 210,000 tested, 2.8% active; further: % of control where 0% means no effect; nearly all actives have a fitted effect of over 55% in size
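qHTS luciferase splicing reporter: luminescence rises when SMN2 exon 7 is included in transfected HEK293 cells. Compound exposure lasted 30-36 h at 37C, with 4.5 mM final sodium butyrate as control, followed by a ONE-Glo read.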
FLuc modulator = firefly luciferase modulation, counter-screen for miR-21 project; P08659; purified FLuc, Km substrates, luminescence inhibition; Potency, µM (series often up to 57.5 µM), inactives show at the highest dose activity change, negative = inhibition, most hits filed as inhibitors; 360,000 tested, 6.9% active; AID 588342;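 further: plate controls were vehicle for no effect and reference inhibitor for full effect; nearly all actives have a fitted effect of over 55% in size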
Target sequence (P08659 whole entry, looked up): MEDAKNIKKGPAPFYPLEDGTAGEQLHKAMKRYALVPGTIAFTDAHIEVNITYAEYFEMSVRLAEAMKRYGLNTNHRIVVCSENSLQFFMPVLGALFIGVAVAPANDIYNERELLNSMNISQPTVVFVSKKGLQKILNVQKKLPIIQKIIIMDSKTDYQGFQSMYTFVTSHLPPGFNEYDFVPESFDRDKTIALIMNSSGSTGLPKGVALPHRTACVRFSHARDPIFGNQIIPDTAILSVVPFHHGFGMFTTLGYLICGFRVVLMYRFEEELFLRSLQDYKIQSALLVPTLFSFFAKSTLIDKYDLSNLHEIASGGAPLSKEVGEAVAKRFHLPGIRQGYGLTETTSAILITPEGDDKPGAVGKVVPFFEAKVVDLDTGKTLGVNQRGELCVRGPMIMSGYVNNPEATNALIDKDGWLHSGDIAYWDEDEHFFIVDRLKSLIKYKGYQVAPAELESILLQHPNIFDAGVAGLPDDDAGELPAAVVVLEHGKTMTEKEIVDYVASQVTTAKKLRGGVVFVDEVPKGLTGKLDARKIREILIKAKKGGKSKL
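Purified P. pyralis luciferase (10nM final) with 10uM D-luciferin and 10uM ATP (Km levels) in 50mM Tris acetate pH 7.5, 10mM Mg acetate, 0.01% Tween-20, 0.05% BSA; qHTS 6-point titration, ~60 µM downward; luminescence read.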
Luc counter = blocks Kinase-Glo luciferase, a counter-screen artifact; Kinase-Glo luciferase, ATP luminescence, 8 min; Potency, µM (doses to about 38.3 µM), for the others: at the top dose activity change, negative = inhibition, most hits filed as inhibitors; 200,000 tested, 0.28% active; AID 1379; further: on the % scale 0 is the no-effect control and ±100 the full control effect; nearly all actives have a fitted effect of over 60% in size
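Substrate mix (final 50 mM imidazole pH 7.2, 50 mM KCl, 7 mM MgCl2, 10 uM ATP, 0.01% Tween 20, 0.05% BSA) plus pin-tool compound, then Kinase-Glo detection mix; 8 min ambient, luminescence read.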
ELG1 genotoxic = inducers of genotoxicity in HEK293T ELG1-luciferase cells | HEK293T ELG1-luciferase reporter, luminescence, 16 h | Potency, µM (doses to about 46 µM), for inactives: at the top dose activity change, positive = activation, actives largely listed as activators | 330,000 tested, 1.3% active; further: % of control where 0% means no effect; nearly all actives have a fitted effect of over 60% in size
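Luminescence read-out: rising ELG1-luciferase signal, reflecting elevated ELG1 protein under genetic stress, flags genotoxic compounds. Cells were treated for 16 hr at 37 °C before ONE-Glo detection.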
* = called active by the depositor; [ ] = remark or other dose. The list is not random: actives were taken first. Their share in the collection is about 7.4%. The call rests on the fitted dose curve; in most records, active means well fitted curve in the direction sought with a large enough effect; inconclusive means small, poorly fitted or top-dose-only effect, or another doubt; inactive means no such curve, though single readings can be large; an effect the other way counts as inactive or inconclusive. Potency means the concentration at half of the fitted maximal effect.

Results for Cc1cc(C)c(S(=O)(=O)Nc2ccc(-c3cn4ccccc4n3)cc2)c(C)c1 ?
Rab9 prom act: 3.1%; NPC1 prom act: -2.1%; SMN2 splice enh: 11.1%; FLuc modulator: inconclusive; Luc counter: 3.0%; ELG1 genotoxic: -4.9%

Results for Cc1ccc(-c2nc(CCNC(=O)c3ccc(C)c(C)c3)cs2)cc1 ?
FLuc modulator: 23.9µM*

What do the screens show for `CC(=C/c1ccc(C(C)C)cc1)/C=N/NC(=O)c1ccncc1`?
Rab9 prom act: 28.0%; NPC1 prom act: 24.8%; SMN2 splice enh: 2.5%[1.84 µM]; FLuc modulator: 2.69µM*; Luc counter: -2.1%; ELG1 genotoxic: 0.8%

How did O=C(N/N=C/c1ccccn1)c1ccc(NC(=O)c2ccccc2Cl)cc1 do in these assays?
Rab9 prom act: 0.1%; NPC1 prom act: -2.2%; FLuc modulator: inconclusive; ELG1 genotoxic: -7.5%

What do the screens show for `CC(=O)Nc1ccc2nc(NC(=O)c3cccs3)sc2c1`?
Rab9 prom act: 0.316µM*; NPC1 prom act: 0.631µM*; FLuc modulator: 2.13µM*; ELG1 genotoxic: inconclusive

What do the screens show for `CC(=O)Nc1ccccc1C(=O)C(=O)Nc1cccc(Br)c1`?
Rab9 prom act: 2.51µM*; NPC1 prom act: inconclusive; SMN2 splice enh: 29.4%; FLuc modulator: -3.7%; Luc counter: 1.7%; ELG1 genotoxic: 5.6%

How did COc1ccccc1NC(=O)CCn1nc(-c2ccccc2OC)c2c(C)cc(C)nc21 do in these assays?
SMN2 splice enh: -11.8%; FLuc modulator: -15.9%

How did O=C(O)c1ccc(N/N=C/c2cccc(F)c2)cc1 do in these assays?
Rab9 prom act: 0.501µM*; NPC1 prom act: 0.501µM*; SMN2 splice enh: 1µM*; FLuc modulator: 2.39µM*; Luc counter: -16.0%; ELG1 genotoxic: inconclusive

Results for COc1ccc2c(c1)c1c(c(=O)n(-c3ccc(OC)c(OC)c3)c(=O)n1CC(=O)N1CCCC1)n2C ?
FLuc modulator: -5.2%

How did FC(F)(F)c1ccc(-c2csc(-c3ccno3)n2)cc1 do in these assays?
Rab9 prom act: 18.0%; NPC1 prom act: 10.7%; FLuc modulator: 26.9µM*; ELG1 genotoxic: -1.1%

Results for Cn1c(=O)cc(C(=O)N/N=C/c2ccc(Cl)cc2)[nH]c1=O ?
Rab9 prom act: -4.9%; NPC1 prom act: -3.4%; FLuc modulator: 12µM*; ELG1 genotoxic: -2.5%

How did c1ccc(-c2ncc(CSc3nncn3-c3ccccc3)s2)cc1 do in these assays?
Rab9 prom act: 1.0%; NPC1 prom act: 0.5%; SMN2 splice enh: -55.1%; FLuc modulator: -0.3%; Luc counter: 7.2%; ELG1 genotoxic: -0.1%

Results for CCOC(=O)CNC(=O)c1ccc(Cl)s1 ?
Rab9 prom act: -1.5%; NPC1 prom act: -5.3%; SMN2 splice enh: -7.0%; FLuc modulator: -10.9%; Luc counter: -0.2%; ELG1 genotoxic: -2.0%

Results for O=C(O)c1cccc(N/N=C/c2ccc(-c3ccccc3)cc2)c1 ?
Rab9 prom act: 0.0282µM*; NPC1 prom act: 0.0251µM*; SMN2 splice enh: 0.199µM*; FLuc modulator: 0.0757µM*; Luc counter: -0.8%; ELG1 genotoxic: 0.146µM*

What do the screens show for `CCC(O)c1cc2c(cc1NC(=O)c1cccc(Br)c1)OCCO2` (configuration not stated)?
SMN2 splice enh: -11.2%; FLuc modulator: -16.5%

Results for Cc1ccc(-c2nc(CCNC(=O)C(=O)Nc3ccc(C)c(Cl)c3)cs2)cc1 ?
FLuc modulator: 2.0%

What do the screens show for `CCC/C=C(\CCC)C(NS(=O)(=O)c1ccc(C(F)(F)F)cc1)c1ccc(-c2ccccc2)cc1` (configuration not stated)?
SMN2 splice enh: -4.9%; Luc counter: -1.6%

Results for O=C(NC12CC3CC(CC(C3)C1)C2)c1cccnc1 ?
Rab9 prom act: 0.4%; NPC1 prom act: 2.6%; SMN2 splice enh: -7.4%; FLuc modulator: 5.7%; Luc counter: -7.5%; ELG1 genotoxic: 0.9%

What do the screens show for `COc1ccc(/C(C)=N/Nc2nc3ccccc3n3cnnc23)cc1OC`?
Rab9 prom act: 9.1%; NPC1 prom act: 3.8%; FLuc modulator: 10.7µM*; ELG1 genotoxic: -0.9%
